# From the supplement of paper PMC12636033
# ± gives the standard deviation of the averaged measurements. The full ranking holds about 33,000 sequences; the median of “E-score (rank enrichment, -0.5 to 0.5)” is about -0.0068, and the highest 2% start at about 0.24. The sample holds the highest values, similar sequences and a random draw of the others, so the mix is not that of the screen.
# System: muMax20 (Max(13-93) K31hArg/K57hArg, M65Nle)
# Experiment: PBM 8-mer E-score (E-score (rank enrichment, -0.5 to 0.5)); higher = stronger preferential binding
# Protocol: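 Protein binding microarray (universal PBM chip covering all 10-mers in fixed probe flanks) with chemically synthesized human Max(13-93) bHLH-LZ analogs (not full-length Max) bearing noncanonical residues (hArg, Tha, Aib, Nle at 65) and aromatic Cys staples. Read-out per 8-mer (and its reverse complement): E-score (rank-based enrichment, -0.5 to 0.5) and Z-score of median probe intensity.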
row,Sequence,PBM 8-mer E-score
1,CAATTTGA,0.246 ± 0.051
2,ATTTTATA,0.231 ± 0.038
3,CATAATCA,0.08 ± 0.021
4,CCTTATTC,-0.029 ± 0.059
5,AACATGTT,0.22 ± 0.04
6,GACGTGTA,0.0986 ± 0.0068
7,CCGTTAAA,-0.00804 ± 0.013
8,GCAGGTCA,-0.191 ± 0.0023
9,GGCGCAAA,-0.148 ± 0.17
10,ACCACCCC,-0.0712 ± 0.063
11,GTAATACA,0.182 ± 0.082
12,ACGAGCAG,-0.0192 ± 0.02
13,CCACGTGA,0.43 ± 0.082
14,CCCAAATA,0.176 ± 0.061
15,GGAGAACC,-0.142 ± 0.092
16,GATAATAA,0.164 ± 0.034
17,CTATACGC,-0.00851 ± 0.07
18,AAAATCAA,0.0939 ± 0.085
19,CTTAGTTA,0.0136 ± 0.12
20,CGGACAGC,-0.13 ± 0.064
21,CGATTACC,-0.0103 ± 0.049
22,TATTAGAA,0.268 ± 0.0096

row,Sequence,PBM 8-mer E-score
1,CCGTGACC,-0.272 ± 0.029
2,CGTGCTCA,0.162 ± 0.051
3,CGAATTAA,0.106 ± 0.11
4,TACTATAA,0.284 ± 0.021
5,ATCATGAA,0.111 ± 0.029
6,AGCTTTAT,-0.0838 ± 0.085
7,CGTATCTA,-0.0745 ± 0.11
8,AAATTGTA,0.282 ± 0.017
9,CCAGTTTA,-0.0199 ± 0.068
10,AGTTCACG,-0.107 ± 0.064
11,AGAATCGA,-0.018 ± 0.077
12,CTAGAGCC,-0.187 ± 0.036
13,GACTTCTA,-0.149 ± 0.025
14,CCGTGGTA,-0.0136 ± 0.0022
15,AGTGTGTG,0.0857 ± 0.065
16,GTTTTATA,0.261 ± 0.059
17,GTCGGACA,-0.2 ± 0.096
18,ATATTTTA,0.203 ± 0.0096
19,TAAATATA,0.246 ± 0.014
20,CTTTTATA,0.184 ± 0.01
21,GCAGGTGA,-0.0216 ± 0.0013
22,CACATATA,0.325 ± 0.081

row,Sequence,PBM 8-mer E-score
1,CATTAATA,0.188 ± 0.011
2,GAACCTAC,-0.16 ± 0.037
3,AGAAACAC,0.00585 ± 0.032
4,CATGGTCG,0.0286 ± 0.039
5,CGCAACAA,0.257 ± 0.049
6,AATAATGA,0.269 ± 0.062
7,GAACCCAA,-0.136 ± 0.086
8,CCTTGTAG,-0.0398 ± 0.016
9,GCAGGGCC,-0.171 ± 0.013
10,ATGCATTC,0.215 ± 0.1
11,AACGTGCA,0.225 ± 0.0061
12,CCTTGTAC,0.176 ± 0.15
13,CGCAGTTC,-0.116 ± 0.012
14,ACCATATG,0.159 ± 0.02
15,AATATAGA,0.292 ± 0.049
16,ATCGTAAA,0.211 ± 0.026
17,CATGGTAA,0.297 ± 0.052
18,ACATATTA,0.241 ± 0.011
19,AATTAATT,0.213 ± 0.015
20,ACCAATTA,0.247 ± 0.095
21,CCACGTGG,0.475 ± 0.032
22,AATGTTGA,-0.00564 ± 0.1

row,Sequence,PBM 8-mer E-score
1,CCACGTGC,0.463 ± 0.03
2,CATGACAA,0.2087 ± 0.00054
3,ACAATCAC,0.228 ± 0.053
4,GTCTTAGA,-0.0878 ± 0.12
5,AGTTGCAT,0.287 ± 0.067
6,AACGTGCG,0.129 ± 0.053
7,ATTCACAG,-0.0684 ± 0.13
8,ATCCTAGG,-0.193 ± 0.037
9,GATTGCCA,-0.0436 ± 0.034
10,ACGTGGTA,0.309 ± 0.021
11,AATCACAG,-0.113 ± 0.046
12,AAAAGCAG,-0.0145 ± 0.05
13,ATGTAATA,0.2587 ± 0.0011
14,ACCCGAGG,-0.1291 ± 0.0004
15,TCCGCGCA,-0.113 ± 0.072
16,ATAAAAAT,0.221 ± 0.025
17,CCCAAGTC,-0.185 ± 0.0086
18,AAACATGA,0.169 ± 0.031
19,ATCAATTA,0.229 ± 0.068
20,CCTGTCCA,-0.131 ± 0.17
21,TCCATGCA,0.105 ± 0.07
22,CTGTCCTC,-0.0695 ± 0.18
